Screens as filed in PubChem.
Most compounds without a hit are left out; they make up all but 28% or so of the library.
CYP2C19 activ = human CYP2C19 activators, primary screen, biochemical, luminescence; 96,000 tested, under 10 active; recombinant CYP2C19, luciferin-H EGE luminescence; active compounds read high; 0 = fully inhibited enzyme, 1 = untreated enzyme; AID 1025, 2008; activation factor at 5 µM; Cytochrome P450 2C19 (Homo sapiens), P33261;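 active = activation factor of at least 2 at 5 µM in the primary screen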
Mac1 fbg enh = enhancers of CD11b/CD18 adhesion to fibrinogen, primary screen, K562 cells, luminescence. 93,000 compounds, 0.07% hits. activation, % at 10 µM. ATPlite luminescence. AID 1499, 2009;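 active = 10 µM primary screen giving 50% or more activity, confirmed by 40% or more on retest at that dose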
CYP2C9 inhib = blockers of cytochrome P450 2C9 activity – biochemical, luminescence, ADME assay, primary screen | 96,000 compounds, 20% hits | AID 777, 2007 | CYP2C9 Supersomes, luciferin-H conversion | inhibition, % at 5 µM | P11712;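 active = blocking of liver enzyme CYP2C9 beyond about 50% at 5 µM, limit read from the data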
Target sequence (P11712 whole entry, looked up): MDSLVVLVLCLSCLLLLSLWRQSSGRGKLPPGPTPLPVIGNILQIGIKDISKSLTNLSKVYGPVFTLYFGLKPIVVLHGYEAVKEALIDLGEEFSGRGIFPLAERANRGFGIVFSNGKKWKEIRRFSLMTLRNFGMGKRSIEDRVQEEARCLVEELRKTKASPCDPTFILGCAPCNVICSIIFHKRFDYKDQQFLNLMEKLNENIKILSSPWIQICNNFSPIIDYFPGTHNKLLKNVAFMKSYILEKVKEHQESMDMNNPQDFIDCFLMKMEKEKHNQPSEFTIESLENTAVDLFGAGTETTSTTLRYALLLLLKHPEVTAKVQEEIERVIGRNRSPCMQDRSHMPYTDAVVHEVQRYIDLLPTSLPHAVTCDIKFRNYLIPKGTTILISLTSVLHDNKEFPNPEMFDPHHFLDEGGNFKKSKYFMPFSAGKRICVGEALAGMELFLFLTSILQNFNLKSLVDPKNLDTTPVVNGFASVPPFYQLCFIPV
CYP2C9 act = human CYP2C9 activators, primary screen, biochemical, luminescence; 96,000 compounds, 1.4% hits; recombinant CYP2C9, luciferin-H conversion; active compounds read high; factor 1 = untreated enzyme, 0 = blocked; activation factor at 5 µM; Cytochrome P450 2C9 (Homo sapiens), P11712;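 active = activation factor of 2 or more for CYP2C9 at a 5 µM dose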
CYP2C19 inh = blockers of cytochrome P450 2C19 activity – biochemical, luminescence, ADME assay, primary screen | P33261 | CYP2C19 Supersomes, luciferin-H EGE luminescence, 30 min | inhibition, % at 5 µM | 96,000 compounds, 21% hits | AID 778, 2007;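 active = CYP2C19 inhibition above a set limit at 5 µM in the primary screen, cut at about 50% in these data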
Mac1 fbg inh = inhibitors of CD11b/CD18 adhesion to fibrinogen, primary screen, K562 cells, luminescence | ATPlite luminescence; Mn2+ added to activate the integrin | inhibition, % at 10 µM | 93,000 compounds, 0.54% hits;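 active = primary inhibition of 50% or more at 10 µM, then 40% or more on retest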
Each line names hits and unclear results; the compound was inactive in the other large screens.

COc1cccc(-n2c(CNC(=O)OC(C)(C)C)n[nH]c2=S)c1	none
O=C(CN(Cc1ccccc1)C(=O)CCC(=O)Nc1ccccn1)NCc1ccco1	CYP2C19 inh 58.9
O=C(Nc1ccn(-c2ccccc2)n1)c1ccc(S(=O)(=O)N2CCCCCC2)cc1	CYP2C19 inh 53
Cc1ccc2[nH]c(=O)c(CN(Cc3ccco3)S(=O)(=O)c3c(C)ccc4nsnc34)cc2c1	none
COc1cccc(CN(CC(=O)NC2CCCC2)C(=O)Cn2nnc(-c3cccs3)n2)c1	CYP2C9 inhib 97, CYP2C19 inh 66
O=C(COC(=O)Cc1ccsc1)NCC1CCCCC1	CYP2C19 inh 56.9
CCN=C1SC(CC(=O)NC(N)=O)C(=O)N1CC (stereo not drawn)	none
CCCCN(CC)C(=O)Cc1c(C(=O)O)[nH]c2ccc(Cl)cc12	CYP2C9 inhib 95.4, CYP2C19 inh 95.9
COC(=O)c1ccccc1NC(=O)CSCC(=O)Nc1ccc(F)cc1	CYP2C19 inh 58.6
COC(=O)C1=C(C)N(C2CCCCC2)C(=O)C1	CYP2C19 inh 55 (no result: Mac1 fbg enh, Mac1 fbg inh)
CCOC(=O)CSC1=C(C#N)C(c2ccc(OC)cc2)C2=C(CC(C)(C)CC2=O)N1 (stereo not drawn)	CYP2C9 inhib 62.7, CYP2C19 inh 71.6
Cc1ccc(NC(=O)c2cc(NC(=O)C3CC=CCC3C(=O)O)ccc2N2CCOCC2)cc1 (stereo not drawn)	none
O=C(NCc1cccnc1)c1cc(S(=O)(=O)N2CCCCC2)ccc1Cl	CYP2C9 inhib 93.8, CYP2C19 inh 80.1
Cc1ccc(-c2nnc(SCC(=O)Nc3ccc(N4CCOCC4)cc3)o2)cc1	none (no result: Mac1 fbg enh, Mac1 fbg inh)
COc1ccc2[nH]cc(C(=O)CN3CCCC(C)C3)c2c1 (stereo not drawn)	none (no result: Mac1 fbg enh, Mac1 fbg inh)
Cn1c(O)c(C=Nc2ccc(Cc3ccncc3)cc2)c(=O)n(C)c1=O	CYP2C9 inhib 73, CYP2C19 inh 88
O=C(O)C1CCCN1S(=O)(=O)c1cccs1 (stereo not drawn)	none
COc1ccccc1Cn1nnc2c(=O)[nH]c(C3CCN(C(=O)c4ccccc4Cl)CC3)nc21	CYP2C9 inhib 94, CYP2C19 inh 75
CCOC(=O)c1nnn(-c2nonc2N)c1-c1cccs1	CYP2C19 inh 67.6
O=C(NCc1ccco1)C(c1cccnc1)N(C(=O)Cn1nnc2ccccc21)c1ccccc1 (stereo not drawn)	CYP2C19 inh 51.2
COC(=O)c1ccccc1NC(=O)C1COc2ccccc2O1 (stereo not drawn)	CYP2C19 inh 90
O=C(N1CCN(c2ccccc2)CC1)C1(c2cccs2)CCOCC1	none (no result: CYP2C19 activ, CYP2C9 inhib, CYP2C9 act, CYP2C19 inh)
Fc1ccc(-c2nnc(CN3CCC(c4nc5ccccc5s4)CC3)o2)cc1	none
NC(=O)COC(=O)CCCc1c[nH]c2ccccc12	none
COc1ccc(S(=O)(=O)N2CCCCCC2)cc1N(C)S(=O)(=O)c1ccc(Cl)cc1	none (no result: Mac1 fbg enh, Mac1 fbg inh)
COCCNC(=O)c1cc2c(-c3ccc(Cl)cc3)nn(C)c2s1	none
N#Cc1cccc(-n2nnnc2-c2ccccn2)c1	none
CCOC(=O)c1c(NC(=O)c2ccco2)n(C2CCCCC2)c2nc3ccccc3nc12	CYP2C9 inhib 55
COc1ccc(CN(C(=O)Cc2cccs2)C(C(=O)NC2CCCC2)c2ccncc2)cc1 (stereo not drawn)	CYP2C9 inhib 67.0, CYP2C19 inh 79.6 (no result: Mac1 fbg enh, Mac1 fbg inh)
CCC(C(=O)N1CCN(S(C)(=O)=O)CC1)c1ccccc1 (stereo not drawn)	CYP2C19 inh 83
CC(C)(C)C1CCc2c(sc(N)c2C(N)=O)C1 (stereo not drawn)	CYP2C19 inh 63.1
Cc1ccc([N+](=O)[O-])cc1NC(=S)NC(=O)CC(C)(C)C	CYP2C9 inhib 85
CCCCCOc1ccc(C(=O)NCC(=O)NCC(=O)OCC)cc1	none
C=CCNc1nc(C2(C)CC3(CC(C)(C)OC3=O)C(=O)O2)cs1 (stereo not drawn)	CYP2C19 inh 79
O=C(Nc1c(C(=O)O)oc2ccc(Br)cc12)c1ccccc1	none
Cc1cc2nc(-c3cccc(NC(=O)c4ccc(Br)o4)c3)oc2cc1C	none
CCCCN1CC(C(=O)NCc2ccc(C)cc2)CC1=O (stereo not drawn)	none
Cc1csc(NC(=O)c2cc(-c3ccccc3)nc3ccccc23)n1	none (no result: CYP2C19 activ, CYP2C9 inhib, CYP2C9 act, CYP2C19 inh)
CC1CCN(S(=O)(=O)c2cccc(C(=O)NCc3cccs3)c2)CC1	none
COc1ccc(C(=O)OCC(=O)NCc2ccco2)cc1S(=O)(=O)N1CCN(c2cccc(Cl)c2)CC1	CYP2C9 inhib 96, CYP2C19 inh 98
CC(=O)c1cc2c(cc1NC(=O)CSc1nc3ccccc3o1)OCO2	none
CCOC(=O)c1[nH]c2ccccc2c1NC(=O)Nc1ccc(OC)cc1	none
O=C(COC(=O)c1ccc([N+](=O)[O-])s1)Nc1ncc(C(F)(F)F)cc1Cl	none (no result: CYP2C19 activ, CYP2C9 inhib, CYP2C9 act, CYP2C19 inh)
CC(=O)NCC(=O)OCC(=O)c1ccc2ccccc2c1	none
O=C(c1ccc(Cl)c(Cl)c1)c1cnc(Nc2ccccc2)s1	none
COC(=O)c1ccc(Oc2c(C(F)(F)F)oc3c(CN4CCN(C)CC4)c(O)ccc3c2=O)cc1	none (no result: Mac1 fbg enh, Mac1 fbg inh)
CC1(C)CC(=O)C2=C(C1)OC(N)=C(C#N)C21C(=O)N(Cc2ccccc2Cl)c2ccccc21 (stereo not drawn)	CYP2C9 inhib 94, CYP2C19 inh 86
Cc1cc2nc(C)n(CCCNC(=O)Nc3ccc(F)cc3)c2cc1C	CYP2C9 inhib 60.1
N#Cc1nc(-c2cccs2)oc1NCC1CCCO1 (stereo not drawn)	CYP2C19 inh 55 (no result: Mac1 fbg enh, Mac1 fbg inh)
O=C(Nc1cccc(F)c1)N1CCN(C/C=C/c2ccccc2)CC1	none
O=C(c1csc2c1CCCCC2)N1CCN(c2ncccn2)CC1	CYP2C9 inhib 88.7, CYP2C19 inh 87.8
O=C(CCSc1ccccc1)NC(=O)COC(=O)c1ccc(OC(F)F)cc1	none (no result: CYP2C19 activ, CYP2C9 inhib, CYP2C9 act, CYP2C19 inh)
O=C(Cn1cccc1C(=O)c1ccccc1)NCc1cccs1	CYP2C19 inh 73 (no result: Mac1 fbg enh, Mac1 fbg inh)
Cc1ccc(NC(=O)CS(=O)CC(=O)NCCCc2ccccc2)cc1Cl (stereo not drawn)	none (no result: Mac1 fbg enh, Mac1 fbg inh)
O=C(c1ccc2ccccc2n1)N1CCN(c2ccccc2O)CC1	CYP2C19 inh 58.5
Cc1ccccc1-c1nc(CS(=O)(=O)CC(=O)N(C)C2CCCCC2)c(C)o1	CYP2C19 inh 86.5
O=C(COC(=O)c1cc(S(=O)(=O)NCc2ccccc2)ccc1O)NCc1ccccc1	none
C=CCn1nnnc1SCC(=O)Nc1ccccc1C(=O)OC	CYP2C19 inh 91
Cc1ccc(CC2(O)CC(C)N(C)CC2C)c(C)c1 (stereo not drawn)	none
